Data on 27 molecules can be found in PubChem BioAssay (NCI).

The panel holds about 83,000 compounds, 20% with a hit somewhere; the sample as a whole holds those more often.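 How to read the values: 0–100, growth inhibition (40 = 60% inhibited); 0, no net growth; -100 to 0, cell death (-40 = 40% of starting cells died; -100 = all dead).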 Values without a mark were called inactive. Calls of active or inactive are those of the source. How the source made its calls: active means growth percent below 10; inactive means the rest.

This experiment has as its system HL-60(TB) leukemia. Kind of experiment: NCI-60 one-dose screen, 48 h (100 = growth as untreated, 0 = no growth, -100 = all killed). The conditions noted are these: 10 µM unless noted.
Regarding `CCCCN(CCCC)C(=O)CC`, the growth was 97.3%.

As to `Fc1ccc(CNc2c3ccccc3nc3ccccc23)cc1`, the growth is 21.3%.

For `CC(C)N1CCN(c2ccc(OC[C@H]3CO[C@](Cn4cncn4)(c4ccc(Cl)cc4Cl)O3)cc2)CC1`, the growth is 91.3%.

Consider `CCCCn1c(C)nc2cc(Nc3nc(N4CCCCC4)nc4nc[nH]c34)ccc21`, for which the growth was 78.4%.

Turning to `O=S(=O)(NCCCNc1cc(-c2cn(-c3ccccc3)nc2-c2cccc(O)c2)ccn1)c1cccc(F)c1`, the growth is 39.1%.

Regarding `COc1cc(-c2nc3ccccc3s2)ccc1OCc1nc2n(n1)S(=O)(=O)c1ccccc1N2C`, the growth was 79.2%.

In the case of `COc1cc(OC)c2c(=O)cc(-c3ccccc3)oc2c1`, the growth was 72%.

As to `Cn1cc(-c2nonc2-c2c[nH]c3ccccc23)c2cccnc21`, the growth is 4.76% (active).

Turning to `CCOC(=O)C1=C(C(=O)c2ccccc2)C(c2cccc([N+](=O)[O-])c2)C(C(=O)c2ccccc2)=C(C(=O)OCC)N1`, the growth was 66.8%.

With `CC1CC(O)CC(C)(C)C1.CC1CC(O)CC(C)(C)C1.CC1CC(O)CC(C)(C)C1.CC1CC(O)CC(C)(C)C1.[Ti]` (configuration not stated), the growth is 104%.

For the molecule `Clc1nc(-c2cccnc2)nc2sc3c(c12)CCCCCC3`, the growth was 102%.

For `COc1cc(Cl)cc(-c2nn(-c3cccc(NC(=O)Nc4cc(C(F)(F)F)cc(C(F)(F)F)c4)c3)cc2-c2ccncc2)c1`, the growth was -20.1% (active).

`CCCCCC[C@@H](O)C/C=C\CCCCCCCC(=O)OCCOC`: the growth is 156%.

On to `O=c1c2cc(Br)cc(Br)c2nc(-c2ccc(Cl)cc2)n1/N=C/c1cccc(F)c1`, for which the growth is 71%.

Take `CN1CCN(CCCOc2ccc3nc(Nc4ccc(Cl)c(C(F)(F)F)c4)ccc3c2)CC1`: the growth is 63.7%.

With `Cc1c(-c2ccc(-c3ccccc3F)cc2)nc2ccc(F)cc2c1C(=O)O`, the growth was 5.22% (active).

For the molecule `S=CN1CCCCC1`, the growth is 102%.

For `O=C(N/N=C/c1ccc(Cl)cc1)c1cc(-c2cc3ccccc3o2)nn1-c1ccccc1`, the growth is 117%.

In the case of `COc1cc2cc(Oc3ccc(NC(=O)Nc4ccccc4)cc3)c(C)nc2cc1OCCN1CCCCC1`, the growth is -46.8% (active).

As for `[N-]=[N+]=NCC1OC(n2cnc3c(NC(=O)Nc4ccccc4)ncnc32)C2OC(=O)CC12` (configuration not stated), the growth is 87.3%.

`C=C1C(=O)O[C@H]2[C@H]1CC/C(Cn1cc(-c3cc(C)c(C)cc3C)nn1)=C\CC[C@@]1(C)O[C@@H]21`: the growth was -9.09% (active).

As for `CS(=O)(=O)c1ccc(C(=O)Nc2ccc(Cl)c(-c3ccccn3)c2)c(Cl)c1`, the growth was 14.2%.

For `C#C[C@@]1(O)[C@@H](CO)O[C@@H](n2cnc3c(-c4ccccc4)ncnc32)[C@@H]1O`, the growth was 102%.

In the case of `NCC(=O)NS(=O)(=O)OC[C@H]1O[C@@H](n2cnc3c(N)ncnc32)[C@H](O)[C@@H]1O`, the growth is -9.28% (active).

On to `Cc1cc(N/N=C/c2nc(-c3ccccc3)oc2C)c2cc(Br)ccc2n1`, for which the growth is 80%.

Take `C=C(CNCCc1ccc(O)cc1)[C@@H]1CC[C@]2(CO)CC[C@]3(C)[C@H](CC[C@@H]4[C@@]5(C)CCC(N)C(C)(C)[C@@H]5CC[C@]43C)[C@@H]12` (some centres not stated): the growth was -47% (active).

On to `COc1ccccc1NC(=O)Nc1ccc(-c2nc3ccccc3o2)cc1`, for which the growth was 88.5%.
